These results are taken from PubChem BioAssay (Tox21).

The structures appear in SMILES notation. Several values for one entry are separate records, joined by “and”; a condition that tells them apart may be missing. Equal entries are not always repeated. Inconclusive results are not listed. Activity calls are given as the source filed them. The call rests on the fitted dose curve; in most records, active means well fitted inhibition curve with a large enough effect in the repeat runs; inconclusive means weak or mixed curves; inactive means no such curve, though single readings can be large or run the other way.
Potency means the concentration at half of the fitted maximal effect.

This test is described as follows: qHTS assay to identify small molecule antagonists of the estrogen related receptor (ERR) signaling pathway from Tox21 library (AID 1224848). Further: nearly all actives have a fitted effect of over 50% in size. To be noted: ERR reporter cell line, luciferase antagonist mode, 18 h; series mostly up to 92.4 µM. An excerpt:
U.S. Tox21 Program National Center for Advancing Translational Sciences [NCATS] NIH Chemical Genomics Center [NCGC] U.S. Environmental Protection Agency [EPA] National Institutes of Environmental Health Sciences [NIEHS] National Toxicology Program [NTP] U.S. Food and Drug Administration [FDA] Tox21 Assay Overview: Estrogen related receptors (ERRs), the first orphan nuclear receptors discovered, play an important role in the control of cellular energy metabolism. ERRs are required for high-energy production in response to the environmental challenges. ERR-alpha was also identified as an adverse marker for breast cancer progression; ERR-alpha-positive tumors have a poor prognosis. To screen and to identify environmental compounds that perturb the ERR signaling pathways could provide valuable information for potential therapeutic or preventive measures in the treatment of metabolic disease. For identifying ERR antagonists, ERR cell line (provided by NTP) has been used to screen Tox21 10K library.
Tox21 Assay Protocol Summary: The ERR cells were dispensed at 2,000 cells/5 ul/well in 1536-well white plates using a Multidrop dispenser. After the assay plates were incubated at a 37 C/5% CO2 incubator for 6 hours, 23 nL of compounds dissolved in DMSO, positive and negative controls or DMSO only was transferred to the assay plate by a pin tool. The plates were incubated at 37 C for 18 hours. 4 ul/well of One-Glo reagent was added into the assay plates using a Flying Reagent Dispenser. After 30-minute incubation at room temperature, the luminescence intensity in the plates was measured using a ViewLux plate reader.
(In general: Quantitative high-throughput screening tests each substance at several concentrations.)
`CN1CSC(=S)N(C)C1`: the Potency is 4.83 µM (active) and 13.6 µM (active).

As to `CC(c1ccccc1)(c1ccc(O)cc1)c1ccc(O)cc1`, the Potency is 61.1 µM (active).

Consider `O=[N+]([O-])c1c(Cl)c(Cl)cc(Cl)c1Cl`, for which the Potency entry is “inactive”.

`Cc1ccc(N(SC(F)(Cl)Cl)S(=O)(=O)N(C)C)cc1`: the Potency is 24.3 µM (active).

With `O=C(O)/C=C/C(=O)O`, the Potency entry was “inactive”.

As to `Cc1cc(C(C)(C)c2ccc(O)c(C)c2)ccc1O`, the Potency was 26 µM (active).

`COc1cc(OC)c(OC)cc1C=O`: the Potency is 18.7 µM (active).

With `CCC1C(=O)OCC1Cc1cncn1C` (stereo unspecified), the Potency entry was “inactive”.

As to `CCn1cc(C(=O)O)c(=O)c2ccc(C)nc21`, the Potency result is “inactive”.

As to `CC1COC(Cn2cncn2)(c2ccc(Oc3ccc(Cl)cc3)cc2Cl)O1` (stereo unspecified), the Potency is 4.33 µM (active).

On to `N#Cc1cc([N+](=O)[O-])ccc1N`, for which the Potency entry was “inactive”.

Consider `COc1ccc(C(c2ccc(OC)cc2)C(Cl)(Cl)Cl)cc1`, for which the Potency was 30.5 µM (active).

Take `O=C(Nc1ccccc1-c1ccc(Cl)cc1)c1cccnc1Cl`: the Potency was 32.5 µM (active).

In the case of `CCN(CC)C(=O)Cl`, the Potency result is “inactive”.

On to `CC(N)C(=O)OC(C)(C)Cc1ccc(Cl)cc1` (stereo unspecified), for which the Potency entry is “inactive”.

With `Cc1cc(C)c(C(=O)P(=O)(c2ccccc2)c2ccccc2)c(C)c1`, the Potency was 54.5 µM (active).

In the case of `Nc1ccc([N+](=O)[O-])cc1`, the Potency is 7.7 µM (active).

`Cc1nnc2n1-c1sc(CCc3ccc(CC(C)C)cc3)cc1C(c1ccccc1Cl)=NC2C` (stereo unspecified): the Potency is 9.44 µM (active).

For `CO/C=C(/C(=O)OC)c1ccccc1Oc1cc(Oc2ccccc2C#N)ncn1`, the Potency was 2.06 µM (active).

Regarding `O=S(=O)(C(Cl)(Cl)Cl)C(Cl)(Cl)Cl`, the Potency is 54.5 µM (active).

`O=C(O)/C=C\C(=O)O`: the Potency result is “inactive”.
